{"source": "ChEMBL document CHEMBL3988442", "about": "“University of Dundee, Small-Polar-MMV Screening Library” (2021)", "data": [{"target": "AMP-activated protein kinase, AMPK (Homo sapiens) (UniProt P54646+O43741+P54619+Q9UGJ0+Q9Y478+Q13131+Q9UGI9)", "assay": "AMP-dependent Kinase enzyme assay. An in vitro enzyme assay that detects ADP turnover that is directly proportional to AMPK activity. This uses naive AMPK that is activated during the assay with MK-8722", "type": "functional", "parameters": "scale not given: direction of the effect not stated beside the values", "settings": "30 µM", "units": {"Percent Effect": "%"}, "values": [{"compound": "Cc1ncsc1C(=O)N1CC[C@@]2(O)CCN(C(=O)N3CCCC3)C[C@H]2C1", "Percent Effect": -1.97}, {"compound": "Fc1ccccc1CN1CCC[C@H](Cn2nnc(-c3cccs3)n2)C1", "Percent Effect": 4.46}, {"compound": "CC(C)N(Cc1ccccn1)C(=O)CCOc1cccc(F)c1", "Percent Effect": -0.803}, {"compound": "Cc1noc(C(C)N2CCC(c3nc4ccccc4[nH]3)CC2)n1", "note": "(stereo not given)", "Percent Effect": 1.83}, {"compound": "O=C1CN(c2ccc(C(=O)N3CCc4ccccc43)cn2)CCN1", "Percent Effect": 5.07}, {"compound": "CCC(C)Oc1ccc(CNCCNC(C)=O)cc1Cl", "note": "(stereo not given)", "Percent Effect": -6.19}, {"compound": "CCC[C@@H]1CN(Cc2ccc(C(F)(F)F)nc2)C[C@H]1C(=O)O", "Percent Effect": -4.32}, {"compound": "COc1ncccc1-c1cc(C(N)=O)ccn1", "Percent Effect": 1.56}, {"compound": "O=S(=O)(NCCCn1cncn1)c1ccc2c(c1)CCO2", "Percent Effect": 4.51}, {"compound": "NC(=O)c1cc(C2CCCN(Cc3ccc4c(c3)OCCO4)C2)n[nH]1", "note": "(stereo not given)", "Percent Effect": 3.64}, {"compound": "COc1cc(OC)cc(-c2cccc3c2OC(CN)C3)c1", "note": "(stereo not given)", "Percent Effect": -5.59}, {"compound": "CC(C)(C)c1noc(CCCC(=O)N2CCNC(=O)C2)n1", "Percent Effect": -8.74}, {"compound": "Nc1ccnc(N2CCC(c3nccn3CC3CC3)CC2)n1", "Percent Effect": -3.62}, {"compound": "CCC(NC(=O)NC1CCN(S(C)(=O)=O)CC1)c1cccs1", "note": "(stereo not given)", "Percent Effect": -3.19}, {"compound": "CSCCC(NC(N)=O)C(=O)NCc1cnn(-c2ccccc2)c1", "note": "(stereo not given)", "Percent Effect": -5.05}, {"compound": "Oc1cccc(CNCc2ccc(-n3cncn3)nc2)c1", "Percent Effect": 2.63}, {"compound": "Cc1cc(C)nc(N2CC[C@H](Oc3ccccc3F)[C@@H](O)CC2)n1", "Percent Effect": 21.5}, {"compound": "CCOc1ccc(Cl)cc1CCNC(=O)c1ccc(=O)n(C)c1", "Percent Effect": 7.18}, {"compound": "COc1cccc2c1CCCCN2C(=O)c1oc(C)nc1C", "Percent Effect": 5.74}, {"compound": "CCOC(=O)CC1(Nc2nc(C)nc3c2cnn3C)CCCCC1", "Percent Effect": 14.9}, {"compound": "CCn1cnnc1CCNC(=O)c1ccc(Br)cc1F", "Percent Effect": -0.992}, {"compound": "Cc1ccc(S(=O)(=O)N(C)CC(C)O)c(F)c1", "note": "(stereo not given)", "Percent Effect": 8.59}, {"compound": "Cc1cc(=O)n2nc(Oc3cccc(I)c3)sc2n1", "Percent Effect": -1.18}, {"compound": "O=C(COc1ccc(F)cc1F)N1CCOCC(O)(CN2CCCC2)C1", "note": "(stereo not given)", "Percent Effect": 8.54}, {"compound": "CNC(=O)c1cccnc1NCc1ccc(-n2cccn2)cc1", "Percent Effect": -0.487}, {"compound": "COc1ncnc(N)c1CNCc1ccccc1-n1cccn1", "Percent Effect": -8.85}, {"compound": "COCCCN1CC2(CCN(C(=O)c3ccc(=O)n(C)c3)CC2)CC1=O", "Percent Effect": 9.31}, {"compound": "COC(=O)c1ccc(Cn2cccc(C(F)(F)F)c2=O)c(OC)c1", "Percent Effect": 6.82}, {"compound": "NC(=O)CN(Cc1ncc(-c2ccc(F)cc2)o1)C1CCCC1", "Percent Effect": -3.13}, {"compound": "Cc1ccc(CNC(=O)NCc2nccn2C)c(OC(C)(C)C)c1", "Percent Effect": 11.3}, {"compound": "CCc1nnc(CN2CC(n3cccn3)C2)o1", "Percent Effect": -3.56}, {"compound": "O=C(Cc1c[nH]c(=O)[nH]c1=O)N1CCCCC1CCc1cccc(O)c1", "note": "(stereo not given)", "Percent Effect": 1.27}, {"compound": "Cc1ccc(CCCC(=O)N2CCC(=O)Nc3cccnc32)s1", "Percent Effect": -8.96}, {"compound": "NCC(CO)Cc1cccc(OC(F)(F)F)c1", "note": "(stereo not given)", "Percent Effect": -3.22}, {"compound": "Cc1ccc(CN(CCN(C)C)Cc2c(C)nc3sccn23)o1", "Percent Effect": 14.3}, {"compound": "CN(CCc1ncnn1-c1ccccc1Cl)C1CCS(=O)(=O)C1", "note": "(stereo not given)", "Percent Effect": -10}, {"compound": "O=C(CCOc1ccccc1F)N1CCOCC1", "Percent Effect": -12.5}, {"compound": "COCCN1C[C@@H](C(=O)O)[C@H](c2ccccc2C)C1", "Percent Effect": -1.51}, {"compound": "CCC(C)c1csc(NC(=O)c2sc(-c3nnc[nH]3)nc2C)n1", "note": "(stereo not given)", "Percent Effect": 12.2}, {"compound": "CCS(=O)(=O)N1Cc2ccccc2CC1C(=O)OCc1cc(C)no1", "note": "(stereo not given)", "Percent Effect": 5.87}]}]}
